From PubChem
SARS PLpro yeast = qHTS of Yeast-based Assay for SARS-CoV PLP. S. cerevisiae expressing SARS-CoV PLpro, growth rescue. Potency, µM (doses to about 32.9 µM), without a hit: at the top dose activity, positive = growth rescue, hits mostly activators. 330,000 compounds, 0.19% hits. AID 485353, 2010; also: 0% is about no effect; nearly all actives have a fitted effect of over 55% in size
NS1 function inh = qHTS Assay for Inhibitors of Influenza NS1 Protein Function. Potency, µM (doses to about 46.1 µM), inactives show top-dose activity, positive = more growth. 270,000 compounds, 0.4% hits; also: actives are rising curves; nearly all actives have a fitted effect of over 50% in size
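S. cerevisiae expressing influenza A NS1, grown in glucose, washed, then diluted 1:100 into pH 6.0 -URA galactose medium with 23 nl compound. Growth recovery read as OD600; NS1-free strain serves as control.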
Pf growth 96h = Primary qHTS for delayed death inhibitors of the malarial parasite plastid, 96 hour incubation; P. falciparum luciferase reporter growth, 96 h; Potency, µM (titrated, usually from 28.7 µM), inactives show at the top dose activity change, negative = inhibition, usual class: inhibitors; 320,000 compounds, 6.9% hits; active = well fitted inhibition curve with a large enough effect; inconclusive = small, poorly fitted or top-dose-only effect, or another doubt; inactive = no such curve, though single readings can be large or run the other way; also: % is scaled to controls: 0 for no effect and ±100 for the full control effect
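Compounds incubated with erythrocytes infected by luciferase-expressing P. falciparum (2% hematocrit, 0.05% parasitemia final) for 96 hours, 37 C in 5% CO2. Growth inhibition scored as decreased luciferase luminescence.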
Pf growth 48h = Primary qHTS for delayed death inhibitors of the malarial parasite plastid, 48 hour incubation. Potency, µM (series often up to 28.7 µM), inactives show at the top dose activity change, negative = inhibition, hits mostly inhibitors. 310,000 compounds, 5.9% hits. P. falciparum luciferase growth in erythrocytes, 48 h. AID 504832, 2011; active = well fitted inhibition curve with a large enough effect; inconclusive = small, poorly fitted or top-dose-only effect, or another doubt; inactive = no such curve, though single readings can be large or run the other way; also: % is scaled to controls: 0 for no effect and ±100 for the full control effect
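Erythrocytes infected with P. falciparum carrying an integrated firefly luciferase reporter (2% hematocrit, 0.1% parasitemia final) were exposed to compounds in RPMI 1640 with 0.5% Albumax at 37 C, 5% CO2. Growth inhibition was scored as reduced luminescence.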
* marks the source's active call; other numbers are inactive results; u = inconclusive; x = no result given; [ ] = remark or other dose. Most compounds without a hit are left out; they make up all but 10% or so of the library. Unless noted, calls follow the shape of the full dose curve. Potency is read from the fitted curve at half-maximal effect.

SMILES | SARS PLpro yeast | NS1 function inh | Pf growth 96h | Pf growth 48h
Cn1c(CNC(=O)c2ccc3c(c2)OCO3)nnc1SCC(=O)Nc1ccccc1F | -2% | 6% | 0% | 0%
Cc1cc(Cl)c2oc(C(=O)N(C)CCc3cnn(C)c3)c(C)c2c1 | 9% | -12% | 10µM* | -1%
CC(=O)NCCC(=O)Nc1cc(S(=O)(=O)N2CCOCC2)ccc1Oc1ccccc1 | 0% | 7% | 12µM* | -11%
Fc1ccc2[nH]c3c(N4CCc5ccccc5C4)ncnc3c2c1 | -1% | -4% | 1.9µM* | 2.9µM*
c1ccc(CCNc2ccnc3cc4ccccc4cc23)cc1 | 0% | x | 49% | 0.52µM*
CCNC(=O)/C(C#N)=C/c1c(N2CCOCC2)nc2ccccn2c1=O | 5% | 6% | 60% | 53%
O=c1c2ccc(Cl)cc2nc2n1CC/C2=C\c1cccc(O)c1 | -2% | -7% | u | 13µM*
COC(=O)[C@@]12CCCCN1[C@H](c1ccc(-c3ccc4c(c3)OCO4)c(OC)c1)[C@@H]1C(=O)N(C)C(=O)[C@@H]12 | 2% | x | 13µM* | 5.2µM*
CCn1nc(C(=O)Nc2cc(Cl)ccc2-n2cncn2)c2ccccc2c1=O | -1% | x | u | u
C/C=C/C(=O)N1c2ccc(C)cc2C(C)=CC1(C)C | 1% | -53% | 40% | 90%
Clc1cccc(Nc2nc(-c3ccncc3)nc3ccccc23)c1 | 0% | -2% | 0.93µM* | -17%
CCCCn1c(N)c(N(CCOC)C(=O)COC(=O)CCOc2ccccc2)c(=O)[nH]c1=O | x | x | -5% | -4%
CCN(CC)C(=O)CSc1nnc(-c2cc3ccccc3cc2O)n1CC | -10% | 0% | -10% | 8.3µM*
N#Cc1cc(Sc2ccccn2)c([N+](=O)[O-])cc1C#N | 3% | x | 69% | 3.7µM*
O=C(NNC(=S)NCc1ccccc1)c1cccnc1 | -2% | 10% | 2.1µM* | u
CCCC[C@]12Cc3cc(C#N)ccc3C(O1)c1c(cc(C)n(-c3ccccc3)c1=O)O2 | -4%[6.58 µM] | 23% | u | u
NC(=NCCCCCCN=C(N)/N=C(\N)Nc1ccc(Cl)cc1)/N=C(\N)Nc1ccc(Cl)cc1 | -37% | -125% | u | 0.33µM*
O=C(Cn1cnc2c(nnn2Cc2ccccc2)c1=O)Nc1ccc2c(c1)OCCO2 | -7% | -5% | 3% | 4%
Cc1cc(C)c2[nH]c(=O)c(CN(CC3CCCO3)C(=S)NCc3ccco3)cc2c1 (stereo not drawn) | 3% | 14% | -1% | -5%
COc1cc(C(=O)Nc2cccc(NC(=O)c3ccccc3)c2)cc(OC)c1OC | -4% | 1% | u | u
COc1ccc(N(CC(=O)NC2CCCC2)C(=O)c2ccc(N3CCCCC3)nc2)cc1 | -5% | -20% | u | 9.3µM*
CC(NC(=O)CCCCCNC(=O)N1CCn2c1nc1ccccc12)c1ccccc1 (stereo not drawn) | 17% | -19% | u | u
CN(C)c1ccc(/C=N\NC(=O)c2cccc3cc[nH]c23)cc1 | -2% | -42% | u | 54%
Cc1cc(CN2CCN(CC(=O)Nc3cc(C(F)(F)F)ccc3-n3cncn3)CC2)no1 | 1% | x | 4.1µM* | 10µM*
CC(NC(=O)C(=O)N1CCCCC1)C(c1cccs1)N1CCN(C)CC1 (stereo not drawn) | 2% | 11% | u | 23%
SMILES | SARS PLpro yeast | NS1 function inh | Pf growth 96h | Pf growth 48h
Cc1ccnc(NC(=O)COc2ccc3oc4c(c3c2)CCCC4)c1 | 3% | -7% | 12µM* | 125%
O=C(COC(=O)c1cc(=O)[nH]c(=O)[nH]1)Nc1cccc(S(=O)(=O)N2CCCCC2)c1 | 1% | x | u | 7%
Cc1ccc(O)c(CNc2cnc3ccccc3c2)c1 | u | -59% | 0% | u
CCOC(=O)c1ccc(CNC(=O)C2CCC(=O)N(CCc3ccccc3)C2)o1 (stereo not drawn) | 6% | 1% | -15% | -19%
S=C1NC2=C(CCC/C2=C\c2ccccc2)C(c2ccccc2)N1 (stereo not drawn) | -3% | 18% | u | -22%
COC(=O)[C@H](CC(C)C)NS(=O)(=O)c1ccccc1 | 4% | 8% | u | -17%
O=C(OCC#CCSc1nnc(-c2cccc3ccccc23)o1)c1cnc[nH]1 | -2% | x | u | u
COC(=O)C1=CN(C(C)c2ccccc2)C=C(C(=O)OC)C1c1cc(OC)c(OC)c(OC)c1 (stereo not drawn) | 0% | 17% | 33% | 1.5µM*
O=C(CSc1nnc(CNC(=O)c2ccco2)o1)Nc1ccc(Cl)cc1 | -6% | 1% | 10µM* | 21%
COc1ccc(-c2nc(CSCC(=O)NC3CCN(Cc4ccccc4)CC3)c(C)o2)cc1OC | 2% | -2% | 10µM* | u
CC(C)n1nnnc1SCC(=O)N(C)C1CCS(=O)(=O)C1 (stereo not drawn) | 13% | x | x | x
Oc1c(/C=C/C=C/C=Nc2ccccc2)sc(=S)n1Cc1ccccc1 | -2% | 12% | 2% | -10%
CN(C)S(=O)(=O)c1cccc(NC(=S)N/N=C/c2ccco2)c1 | 0% | 12% | u | 3.7µM*
C[N+]1(C)CCC(=C2c3ccccc3CC(=O)c3sccc32)CC1 | 3% | 33% | u | u
CCOC(=O)c1c(C)nn(-c2ccc(NC(=O)c3c(C)noc3C)cc2)c1C | 0% | -2% | -6% | -6%
Cc1ccc(Nc2c(-c3ccccn3)nc3cc(C)ccn23)cc1 | -31% | x | 9.3µM* | u
CC(C)(C)c1ccccc1OCCOCCNCc1ccccc1 | -13% | -9% | 23% | 8.3µM*
CCCCN1CCCC1C(=O)Nc1c(C)cc(C)cc1C (stereo not drawn) | x | x | 2.6µM* | -25%
COc1cccc(N2CCN(S(=O)(=O)c3ccc4c(c3)NC(=O)C(C)C(=O)N4)CC2)c1 (stereo not drawn) | 16% | 30% | u | -23%
CC(C)CC(=O)Nc1nnc(S(=O)(=O)N2c3ccccc3CC2C)s1 (stereo not drawn) | 2% | -2% | 9.3µM* | 53%
CCCCCCCc1c(C)nc(N2CCOCC2)[nH]c1=O | -6% | 3% | x | 1.5µM*
CN(CC(=O)Nc1ccc(Cl)cc1)C(=O)c1cc(-c2cccs2)nn1-c1ccccc1 | x | x | 0% | 10%
COc1ccc(N(CC(=O)N2CCOCC2)S(C)(=O)=O)cc1 | 17% | 0% | u | -7%
CCC(C)c1ccc(NC(=O)Nc2cnccn2)cc1 (stereo not drawn) | -1% | 1% | 55% | u
COc1ccc(CCN(C(=O)C(F)(F)F)C(C(=O)NC2CCCC2)c2cccs2)cc1OC (stereo not drawn) | -1% | -2% | 7.4µM* | u
SMILES | SARS PLpro yeast | NS1 function inh | Pf growth 96h | Pf growth 48h
COc1ccccc1NS(=O)(=O)c1cccc(NS(=O)(=O)c2ccc(Cl)c(C(=O)O)c2)c1 | 20% | x | x | x
Cc1ccccc1NC(=O)CN1C(=O)CSc2ccc(S(=O)(=O)N3CCCC3)cc21 | 9% | 7% | 13µM* | -16%
O=C(Cc1c(F)cccc1Cl)NNC(=O)c1ccncc1 | 0% | x | -25% | -7%
CC(C)(C)OC(=O)N1CCC[C@H]1C(=O)N/N=C/c1ccc2ncccc2c1 | 0% | -2% | 12µM* | u
CCOC(=O)N1CCN(C(=O)Nc2cccc(Cl)c2)CC1 | -4% | -1% | 12µM* | x
Clc1cccc(CN2CCCCCCC2)c1Cl | 1% | -1% | -11% | 3%
COc1ccc2[nH]c(C)c(CCNC(=S)Nc3cccc(C)c3)c2c1 | 3% | 21% | u | u
Cc1ccc(-c2cc(C)nc3ncnn23)cc1 | 0% | -16% | 12µM* | x
